Here are results for seven compounds from PubChem BioAssay (Tox21).

Assay [1] is described as follows: qHTS assay to identify small molecule antagonists of the thyroid receptor (TR) signaling pathway (AID 743065). Further: nearly all actives have a fitted effect of over 55% in size. Further: potency means the concentration at half of the fitted maximal effect. The gist of the method:
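GH3.TRE-Luc rat pituitary cells carrying two TR response elements driving luciferase were plated for 4 h, given compound plus 1 nM T3 (final), and incubated 23.5 h at 37 C. ONE-Glo luminescence measured reporter inhibition; CellTiter-Fluor fluorescence tracked cytotoxicity.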

The subject of assay [2] is thyroid hormone receptor (rat, GH3 cells). The assay can be described thus: qHTS assay to identify small molecule agonists of the thyroid receptor (TR) signaling pathway (AID 743066; calls by dose curve; further: potency means the concentration at half of the fitted maximal effect).
The nature of assay [3]: qHTS assay to identify small molecule antagonists of the estrogen receptor alpha (ER-alpha) signaling pathway - cell viability counter screen (AID 743074; calls by dose curve;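 further: HEK293 cells carrying ER-alpha-UAS-bla reporter stimulated with 17beta-estradiol; nearly all actives have a fitted effect of over 45% in size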; further: potency means the concentration at half of the fitted maximal effect).
Assay [4] concerns the target Estrogen receptor (Homo sapiens) (UniProt P03372). The assay can be described thus: qHTS assay to identify small molecule agonists of the estrogen receptor alpha (ER-alpha) signaling pathway (AID 743075; calls by dose curve;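 further: HEK293 GripTite cells with ER-alpha and UAS-driven beta-lactamase reporter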; further: potency means the concentration at half of the fitted maximal effect). (qHTS replaces the single test concentration by a dilution series.)
For assay [5] the target is unchanged. The assay can be described thus: qHTS assay to identify small molecule agonists of the estrogen receptor alpha (ER-alpha) signaling pathway using the BG1 cell line (AID 743079). Further: nearly all actives have a fitted effect of over 20% in size. Further: potency means the concentration at half of the fitted maximal effect.
The nature of assay [6]: qHTS assay to identify small molecule antagonists of the estrogen receptor alpha (ER-alpha) signaling pathway using the BG1 cell line (AID 743080; calls by dose curve;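 further: BG1 cells stimulated with 17beta-estradiol alongside compound; nearly all actives have a fitted effect of over 25% in size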; further: potency means the concentration at half of the fitted maximal effect). The gist of the method:
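Luciferase inhibition measured with ONE-Glo after 30 min at RT in BG1Luc4E2 cells given test compounds and 17beta-estradiol for 21.5 h at 37 C; CellTiter-Fluor viability read in the same wells beforehand.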

Assay [7] is described as follows: qHTS assay to identify small molecule antagonists of the estrogen receptor alpha (ER-alpha) signaling pathway using the BG1 cell line - cell viability counter screen (AID 743081).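 Further: compound given together with 17beta-estradiol as the ER stimulus; nearly all actives have a fitted effect of over 45% in size.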 Further: potency means the concentration at half of the fitted maximal effect.
Assay [8] can be described thus: qHTS assay to identify aromatase inhibitors - cell viability counter screen (AID 743084).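 Further: cells stimulated with testosterone during compound exposure; nearly all actives have a fitted effect of over 55% in size.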 Further: potency means the concentration at half of the fitted maximal effect.
Assay [9] concerns the target Aryl hydrocarbon receptor (Homo sapiens) (UniProt P35869). The assay can be described thus: qHTS assay to identify small molecule that activate the aryl hydrocarbon receptor (AhR) signaling pathway (AID 743085). Further: nearly all actives have a fitted effect of over 15% in size. Further: potency means the concentration at half of the fitted maximal effect.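 On activation: HG2L7.5c1 human HepG2 liver cells with stably integrated DRE-driven firefly reporter; series mostly up to about 70 µM.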 In outline: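 Cell line HG2L7.5c1 (human hepatoma, 20× DRE-luc). Plated, 5 h 37C, compound/DMSO added, 24 h 37C. CellTiter-Fluor 30 min 37C → fluorescence; then ONE-Glo 30 min RT → luminescence.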

Assay [10] in a line: qHTS assay to identify small molecule that activate the aryl hydrocarbon receptor (AhR) signaling pathway - cell viability counter screen (AID 743086). Further: nearly all actives have a fitted effect of over 45% in size. Further: potency means the concentration at half of the fitted maximal effect. In outline:
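HepG2-AhR-luc (HG2L7.5c1) cells, 4000/well, were preincubated 5 h at 37C, exposed to compound in qHTS format for 24 hr at 37C, then given CellTiter-Fluor for 30 min; viability was read as fluorescence in the reporter wells.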

Assay [11] is described as follows: qHTS assay to identify small molecule antagonists of the peroxisome proliferator-activated receptor gamma (PPARg) signaling pathway - cell viability counter screen (AID 743194). Further: nearly all actives have a fitted effect of over 55% in size. Further: potency means the concentration at half of the fitted maximal effect. In outline: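 PPARg-UAS-bla HEK293H cells were plated, rested 5 h at 37 C, then treated with compounds plus rosiglitazone (50 nM final) for 17 h at 37 C; viability was then read by CellTiter-Glo luminescence after 30 min at room temperature.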

Assay [12] in a line: qHTS assay for small molecule agonists of the antioxidant response element (ARE) signaling pathway - cell viability counter screen (AID 743203; calls by dose curve; further: nearly all actives have a fitted effect of over 55% in size; further: potency means the concentration at half of the fitted maximal effect). In outline:
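Viability counter screen: stably transfected ARE-bla HepG2 line, 16 hrs compound exposure at 37C/5% CO2, ATP-based CellTiter-Glo luminescence measured in the reporter wells.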

Assay [13] can be described thus: qHTS assay for small molecule activators of the heat shock response signaling pathway - cell viability counter screen (AID 743209). Further: nearly all actives have a fitted effect of over 50% in size. Further: potency means the concentration at half of the fitted maximal effect. In outline: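 Viability of HSE-bla HeLa cells is measured with CellTiter-Glo in the wells already used for the reporter read. Compound exposure lasts 5 h at 37 C, and luminescence is read after 30 min at room temperature.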
The nature of assay [14]: qHTS assay to identify small molecule agonists of the peroxisome proliferator-activated receptor delta (PPARd) signaling pathway - cell viability counter screen (AID 743211). Further: nearly all actives have a fitted effect of over 55% in size. Further: potency means the concentration at half of the fitted maximal effect. The gist of the method:
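HEK293H PPARd-bla, 3000 cells/well; 5 h preincubation 37C/5% CO2; cpd in DMSO, 17 h 37C; B/G FRET substrate 2 h RT; CellTiter-Glo 30 min RT, luminescence.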

Another assay deals with Aromatase (Homo sapiens) (UniProt P11511). The assay can be described thus: qHTS assay to identify aromatase inhibitors (AID 743083). Further: nearly all actives have a fitted effect of over 55% in size. Further: potency means the concentration at half of the fitted maximal effect.
The target of assay [15] is Peroxisome proliferator-activated receptor gamma (Homo sapiens) (UniProt P37231). The assay can be described thus: qHTS assay to identify small molecule agonists of the peroxisome proliferator-activated receptor gamma (PPARg) signaling pathway (AID 743094; active means well fitted activation curve with a large enough effect in the signal ratio in the repeat runs, not every such curve was filed as active; inconclusive means weak or mixed curves, or effect the other way; inactive means no such curve, though single readings can be large or run the other way; the % refers to the signal ratio). The gist of the method: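 Reporter activation was scored by fluorescence of cleaved LiveBLAzer B/G substrate (1 h, room temperature) in PPARg-bla HEK293H cells previously treated 17 h at 37C with DMSO-dissolved compounds.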

Assay [16] has the same target. The assay can be described thus: qHTS assay to identify small molecule antagonists of the peroxisome proliferator-activated receptor gamma (PPARg) signaling pathway (AID 743191; calls by dose curve; further: series mostly up to about 63 µM; nearly all actives have a fitted effect of over 30% in size). The gist of the method:
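GeneBLAzer PPARg UAS-bla HEK293H cells carrying a UAS-driven beta-lactamase reporter were plated at 3000 cells/well, preincubated 5 h at 37C, then given compound for 17 h at 37C; LiveBLAzer B/G FRET substrate was read after 1 h at room temperature.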

The nature of assay [17]: qHTS assay for small molecule agonists of the antioxidant response element (ARE) signaling pathway (AID 743202; active means well fitted activation curve with a large enough effect in the signal ratio in the repeat runs, not every such curve was filed as active; inconclusive means weak or mixed curves, or effect the other way; inactive means no such curve, though single readings can be large or run the other way; the % refers to the signal ratio). In outline:
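Following a 16 h, 37 C exposure of reporter HepG2 cells (ARE-driven beta-lactamase, 2,000 cells/well) to compounds, FRET substrate was applied for 2 h at room temperature and fluorescence intensity recorded.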

The nature of assay [18]: qHTS assay for small molecule activators of the heat shock response signaling pathway (AID 743210; active means well fitted activation curve with a large enough effect in the signal ratio in the repeat runs, with a control signal flat, not every such curve was filed as active; inconclusive means weak or mixed curves; the % refers to the signal ratio; further: series mostly up to about 63 µM). The gist of the method: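 Heat shock element–beta-lactamase HeLa reporter cells; qHTS with compounds for 5 h at 37 C; detection by FRET substrate fluorescence after 2.5 h at RT.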

Structures are written as SMILES. Several values for one entry are separate records, joined by “and”; a condition that tells them apart may be missing. Equal entries are not always repeated. Some compounds were tested as several samples or in several runs, with calls that do not always agree. Activity calls are given as the source filed them. Unless noted, the call rests on the fitted dose curve; in most records, active means well fitted curve in the direction sought with a large enough effect in the repeat runs; inconclusive means weak or mixed curves; inactive means no such curve, though single readings can be large; an effect the other way counts as inactive or inconclusive.

Sequence of Aryl hydrocarbon receptor (Homo sapiens) (P35869 whole entry, looked up): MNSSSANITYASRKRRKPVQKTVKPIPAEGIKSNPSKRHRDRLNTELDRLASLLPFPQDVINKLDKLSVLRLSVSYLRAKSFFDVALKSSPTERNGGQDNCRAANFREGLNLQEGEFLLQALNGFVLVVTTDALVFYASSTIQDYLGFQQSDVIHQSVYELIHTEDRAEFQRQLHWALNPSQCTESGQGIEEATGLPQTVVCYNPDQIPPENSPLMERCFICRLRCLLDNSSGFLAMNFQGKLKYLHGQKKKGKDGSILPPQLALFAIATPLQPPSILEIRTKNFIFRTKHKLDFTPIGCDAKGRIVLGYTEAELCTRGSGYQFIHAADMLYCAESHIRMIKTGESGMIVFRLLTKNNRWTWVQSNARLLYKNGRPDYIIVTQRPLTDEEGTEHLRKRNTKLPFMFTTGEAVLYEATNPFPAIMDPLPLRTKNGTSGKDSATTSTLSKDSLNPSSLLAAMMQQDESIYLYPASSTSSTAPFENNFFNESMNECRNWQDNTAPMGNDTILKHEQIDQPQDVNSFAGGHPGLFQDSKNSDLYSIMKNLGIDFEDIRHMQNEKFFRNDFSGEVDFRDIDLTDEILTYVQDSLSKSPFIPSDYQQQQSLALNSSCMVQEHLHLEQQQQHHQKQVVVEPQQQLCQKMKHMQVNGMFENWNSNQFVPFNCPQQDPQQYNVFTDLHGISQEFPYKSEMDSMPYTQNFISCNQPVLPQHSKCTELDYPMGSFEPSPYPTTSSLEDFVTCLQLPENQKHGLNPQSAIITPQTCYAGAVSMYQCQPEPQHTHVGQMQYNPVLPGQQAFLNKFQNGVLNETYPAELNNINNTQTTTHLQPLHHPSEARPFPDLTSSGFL
Sequence of Peroxisome proliferator-activated receptor gamma (Homo sapiens) (P37231 whole entry, looked up): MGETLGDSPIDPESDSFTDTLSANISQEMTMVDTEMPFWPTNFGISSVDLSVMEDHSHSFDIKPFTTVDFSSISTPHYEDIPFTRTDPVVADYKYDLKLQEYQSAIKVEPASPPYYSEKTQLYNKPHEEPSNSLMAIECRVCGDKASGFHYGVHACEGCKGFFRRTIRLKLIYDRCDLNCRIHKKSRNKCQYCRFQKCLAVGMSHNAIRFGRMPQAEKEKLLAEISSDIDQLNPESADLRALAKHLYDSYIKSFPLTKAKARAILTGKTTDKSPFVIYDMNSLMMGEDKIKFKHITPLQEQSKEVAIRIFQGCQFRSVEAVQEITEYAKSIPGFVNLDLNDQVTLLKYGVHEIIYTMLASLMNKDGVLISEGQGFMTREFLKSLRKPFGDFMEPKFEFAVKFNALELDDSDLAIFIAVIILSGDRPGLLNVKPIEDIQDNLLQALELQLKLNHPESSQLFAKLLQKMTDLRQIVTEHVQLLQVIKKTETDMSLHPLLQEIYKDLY
Sequence of Estrogen receptor (Homo sapiens) (P03372 whole entry, looked up): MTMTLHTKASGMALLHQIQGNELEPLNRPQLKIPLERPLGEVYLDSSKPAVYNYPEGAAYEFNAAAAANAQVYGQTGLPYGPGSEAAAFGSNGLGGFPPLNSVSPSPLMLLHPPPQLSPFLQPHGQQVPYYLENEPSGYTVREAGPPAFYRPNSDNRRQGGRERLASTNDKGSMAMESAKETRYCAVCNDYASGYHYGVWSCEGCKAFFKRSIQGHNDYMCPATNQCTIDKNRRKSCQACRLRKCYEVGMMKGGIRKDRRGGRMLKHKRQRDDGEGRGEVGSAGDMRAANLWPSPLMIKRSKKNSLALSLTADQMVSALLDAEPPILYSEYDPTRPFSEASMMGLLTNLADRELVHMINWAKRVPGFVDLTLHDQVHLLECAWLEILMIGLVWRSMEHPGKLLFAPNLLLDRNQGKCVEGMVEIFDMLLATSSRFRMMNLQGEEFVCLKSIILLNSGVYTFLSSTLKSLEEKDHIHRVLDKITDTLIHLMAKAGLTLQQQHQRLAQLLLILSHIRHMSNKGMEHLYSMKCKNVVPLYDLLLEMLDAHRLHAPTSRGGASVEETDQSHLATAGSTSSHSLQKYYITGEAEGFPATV
Sequence of Aromatase (Homo sapiens) (P11511 whole entry, looked up): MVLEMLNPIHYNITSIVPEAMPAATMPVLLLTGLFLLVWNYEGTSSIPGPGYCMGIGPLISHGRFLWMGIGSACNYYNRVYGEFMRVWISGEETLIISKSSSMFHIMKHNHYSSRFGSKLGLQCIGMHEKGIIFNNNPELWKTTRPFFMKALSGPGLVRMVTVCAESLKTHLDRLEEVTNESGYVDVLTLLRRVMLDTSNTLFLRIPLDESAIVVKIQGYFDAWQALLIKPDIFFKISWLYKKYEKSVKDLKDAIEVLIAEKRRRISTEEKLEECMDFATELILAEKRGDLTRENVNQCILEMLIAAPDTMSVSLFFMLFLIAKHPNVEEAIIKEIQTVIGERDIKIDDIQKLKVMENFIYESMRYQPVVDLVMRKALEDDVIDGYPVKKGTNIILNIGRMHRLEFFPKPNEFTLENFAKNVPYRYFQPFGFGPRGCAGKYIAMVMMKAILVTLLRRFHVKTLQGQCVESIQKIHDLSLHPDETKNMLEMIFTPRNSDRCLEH

For `CC(C)(C)c1cc(C(C)(C)C)c(O)c(C(C)(C)C)c1`, the Potency was 27.3 µM (active) in assay [1]; 9.69 µM (active) in [2]; 54.9 µM (active) and 49 µM (active) in assay [13]; 49 µM (active) in assay [14]. Besides, the Potency entry in assay [3], in assay [4], in assay [5], in [6], in [7] and in assay [8] was “inactive” in each case. Further, the Potency result in assay [9], in [10], in assay [11] and in [12] was “inactive” throughout.

`c1ccc2n[nH]nc2c1`: the Potency result (in [1]; in assay [2]; in assay [3]; in assay [7]; in the assay with Aromatase (Homo sapiens); in [8]) was “inactive” in each case. For the same compound, the Potency result in assay [9], in assay [10], in assay [15], in assay [16], in [11] and in assay [17] was “inactive” each time. The Potency entry in [12], in assay [18] and in assay [14] was “inactive” each time.

Consider `Cc1cc(C2(c3cc(C)c(O)cc3C)OS(=O)(=O)c3ccccc32)c(C)cc1O`, for which the Potency entry in assay [1], in assay [2], in assay [3], in assay [6], in assay [15] and in [16] was “inactive” in each case. The Potency result in assay [11], in [17], in assay [13] and in [14] was “inactive” in each case. Also, the Potency in assay [4] is 1.38 µM [inconclusive] (active) and inactive; in assay [5], 864 nM (active) and 10.9 µM (active); in assay [7], 27.3 µM (active) and 24.3 µM (active); in assay [8] it was 21.7 µM (active) and 24.3 µM (active); in assay [9], 30.6 µM (active) and inactive; in assay [10], 19.3 µM (active) and 21.7 µM (active).

For the compound `CC(C)CCCCCCc1ccc(O)cc1`, the Potency is 22.1 µM (active) and 21.7 µM (active) in assay [1]; 2.39 µM [inconclusive] (active) and 1.25 µM [inconclusive] (active) and 17.4 µM [inconclusive] (active) in assay [4]; 1.88 µM (active) and 878 nM (active) and 2.17 µM (active) in [5]; “inactive and 43.3 µM (active)” in [6]; 34.4 µM (active) with Aromatase (Homo sapiens); “inactive and 31.2 µM (active)” in [8]. Also, the Potency in assay [14] was 35.3 µM (active). For the same compound, the Potency result in assay [2], in assay [3], in assay [7], in assay [9], in assay [10] and in [15] was “inactive” in each case. Also, the Potency entry in assay [12] was “inactive”.

As to `C[N+]1([O-])CCOCC1`, the Potency entry (in [1]; in assay [2]; in [3]; in [7]; with Aromatase (Homo sapiens); in [8]) was “inactive” throughout. The Potency result in assay [9], in assay [10], in assay [15], in assay [16], in assay [11] and in [17] was “inactive” each time. In addition, the Potency result in assay [13], in assay [18] and in assay [14] was “inactive” throughout.

Turning to `Cc1cc(OCCOCC[N+](C)(C)Cc2ccccc2)ccc1C(C)(C)CC(C)(C)C`, the Potency in assay [1] is 13.3 µM (active) and 10.8 µM (active); in assay [3], 15.1 µM (active) and 6.13 µM (active); in [6], 26.6 µM (active); with Aromatase (Homo sapiens), 21.1 µM (active) and 30.5 µM (active); in [8], 26.6 µM (active) and 60.8 µM (active); in assay [10] it was 29.8 µM (active) and 60.8 µM (active). Also, the Potency is 15.4 µM (active) and 29.8 µM (active) in assay [11]; 19.2 µM (active) and 29.8 µM (active) in assay [12]; 21.7 µM (active) and 11.9 µM (active) in assay [14]. In addition, the Potency entry in assay [2], in assay [4], in assay [7], in assay [9] and in assay [15] was “inactive” each time.

As for `COc1ccc(Cc2cnc(N)nc2N)cc1OC`, the Potency result in assay [1], in assay [2], in [3], in assay [4], in assay [5] and in assay [6] was “inactive” each time. The Potency result (in [7]; in the assay with Aromatase (Homo sapiens); in [8]; in assay [9]; in assay [10]; in assay [15]) was “inactive” in each case. Also, the Potency entry in assay [17], in [12], in assay [13], in assay [18] and in [14] was “inactive” each time.
